According to PubChem BioAssay (NCI):
Compounds without any hit were thinned out: in the full panel of roughly 79,000, 15% have a hit. Rule as the data show it: active = growth inhibition above about 70%; inactive = the rest.

Assays:
[1] = NCI Yeast Anticancer Drug Screen. Data for the rad50 strain (AID 155);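 also: 0% = growth of vehicle-only cultures of the same strain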; conditions: S. cerevisiae rad50 strain growth inhibition, hits give high values; at 50.0 µM unless noted
In short: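 Genetically altered yeast (DNA repair pathway); compound treatment; growth inhibition vs vehicle ctrl.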

[2] = NCI Yeast Anticancer Drug Screen. Data for the mec2-1 strain (AID 157); conditions: S. cerevisiae mec2-1 strain, hits give high values; at 50.0 µM unless noted
In short: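 Mutant yeast (mec2-1) grown with compound; growth inhibition relative to vehicle control reported.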

[3] = NCI Yeast Anticancer Drug Screen. Data for the sgs1 mgt1 strain (AID 161);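 also: 0% = growth of cultures given vehicle only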; conditions: S. cerevisiae sgs1 mgt1 strain, hits give high values; at 50.0 µM unless noted
In short: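 Growth of a repair-deficient yeast mutant was monitored after compound treatment and expressed as inhibition relative to vehicle-treated cultures.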

[4] = NCI Yeast Anticancer Drug Screen. Data for the cln2 rad14 strain (AID 165);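 also: 0% = growth equal to vehicle treated cultures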; conditions: S. cerevisiae cln2 rad14 strain, hits give high values; at 50.0 µM unless noted
In short: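 Readout is yeast growth inhibition versus vehicle-treated controls, using a strain with cln2 and rad14 alterations exposed to compound.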

[5] = NCI Yeast Anticancer Drug Screen. Data for the bub3 strain (AID 167); conditions: S. cerevisiae bub3 mutant strain, hits give high values; at 50.0 µM unless noted
In short: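 Yeast carrying a defined mutation is treated with each compound, and growth is compared with that of vehicle-exposed cells to give inhibition.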

[6] = NCI Yeast Anticancer Drug Screen. Data for the mlh1 rad18 strain (AID 175); conditions: S. cerevisiae mlh1 rad18 strain growth inhibition, hits give high values; at 50.0 µM unless noted
In short: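 Genetically defined yeast (DNA repair-deficient) exposed to compounds; growth inhibition determined relative to vehicle.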

Measured: growth inhibition

CN=Nc1c(O)[nH]c2ccc(C)cc12
inactive: [1] -5.25% | [2] 0.2% | [3] -8.3% | [4] -43.1% | [5] -8.15% | [6] 2.05%

COC(=O)C1CCC(=O)N1Cc1cccs1 (stereo not given)
inactive: [1] -22.9% | [2] -1.7% | [3] -11.1% | [4] 22.1% | [5] 3.55% | [6] -13.2%

Cc1ccc2[nH]c(=O)[nH]c(=O)c2c1
inactive: [1] -5.85% | [2] -5% | [3] -4.5% | [4] -45.2% | [5] -3.5% | [6] -12.7%

O=C(O)CCSCCC(=O)O
inactive: [1] -22.8% | [2] -2.5% | [3] -29.4% | [4] -48.4% | [5] -13.6% | [6] 22.4%

O/N=C(Sc1ccccn1)/C(=N/O)Sc1ccccn1
inactive: [1] -7.25% | [2] 0% | [3] -2.9% | [4] -3.05% | [5] 4.7% | [6] 4.9%
